GALC G270D act: raises human GALC G270D mutant activity in cells; hit rate 0.1% among 45,000; 145M-Twi-hGALC-G270D cells (Twitcher mouse brain line with human GALC G270D), HMU-beta-Gal fluorescence, 48 h; P54803; Potency, µM (series often up to 57.5 µM), hits mostly activators; note: 0% is about no effect; nearly all actives have a fitted effect of over 65% in size
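Fluorogenic HMU-b-Gal hydrolysis (0.1 mM final, pH 5.2 citrate-phosphate with 1 mg/mL sodium taurocholate; carbonate stop buffer) measures mutant GALC activity after compound treatment of live 145M-Twi Twitcher brain cells stably carrying human GALC-G270D, with wild-type GALC line alongside; activation sought.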
FH mod: Identification of activators of human fumarate hydratase by quantitative high-throughput screening; Fumarate hydratase, mitochondrial (Homo sapiens), P07954; FH coupled MDH/diaphorase resazurin fluorescence, 15 min; Potency, µM (top dose mostly 79.9 µM), for the others: at the top dose activity change, negative = inhibition, hits mostly inhibitors; hit rate 0.22% among 54,000; AID 1347055, 2019; note: % is set by controls: 0 for no effect and ±100 for the full control effect; the screen sought activators but most active calls are inhibition curves; nearly all actives have a fitted effect of over 45% in size
Target sequence (P07954 whole entry, looked up): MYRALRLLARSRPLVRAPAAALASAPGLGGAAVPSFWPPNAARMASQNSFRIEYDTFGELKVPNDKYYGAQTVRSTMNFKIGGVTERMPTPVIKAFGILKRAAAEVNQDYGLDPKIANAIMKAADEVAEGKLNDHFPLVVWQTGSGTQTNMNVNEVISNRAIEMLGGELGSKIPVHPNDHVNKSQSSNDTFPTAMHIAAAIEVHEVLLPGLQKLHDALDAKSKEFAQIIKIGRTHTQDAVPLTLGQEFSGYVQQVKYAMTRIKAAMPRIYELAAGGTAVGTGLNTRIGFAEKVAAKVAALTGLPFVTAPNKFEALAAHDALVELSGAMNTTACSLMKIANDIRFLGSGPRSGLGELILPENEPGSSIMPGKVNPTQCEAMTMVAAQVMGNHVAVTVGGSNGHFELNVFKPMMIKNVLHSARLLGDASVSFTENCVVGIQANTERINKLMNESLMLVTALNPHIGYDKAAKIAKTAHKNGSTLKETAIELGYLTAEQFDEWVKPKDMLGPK
HTT prom inh: HTT promoter inhibition. hit rate 0.93% among 48,000. Potency, µM (titrated, usually from 57.5 µM), for inactives: top-dose activity change, negative = inhibition, usual class: inhibitors. HEK293 HTT promoter firefly luciferase reporter, 24 h. AID 1508623; note: nearly all actives have a fitted effect of over 50% in size
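HEK293 cells carrying firefly luciferase reporters were seeded at 2,500 per well in Opti-MEM and cultured for 24 h. They were then treated with compounds at up to 57.5 uM final for 24 h at 37 degrees C before Dual-Glo luminescence readout.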
HTT-AS promoter: activates huntingtin-antisense promoter activity. Potency, µM (doses to about 57.5 µM), inactives show at the top dose activity change, positive = activation, usual class: activators. HEK293 HTT-AS promoter firefly luciferase reporter, 24 h; response scale: percent change from vehicle, -100% = no light. hit rate 0.24% among 48,000; note: nearly all actives have a fitted effect of over 55% in size
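Firefly luciferase readout (Dual-Glo, 10 min RT) after 24 h, 37 °C compound exposure (final up to 57.5 uM) of HEK293 reporter cells cultured 24 h beforehand; PTC124 at 50 uM final as control inhibitor; activity scaled vehicle 0%, zero RLU -100%.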
* = called active by the depositor; i = inactive; u = inconclusive; x = no result given; [ ] = remark or other dose. Most compounds without a hit are left out; they make up all but 1.3% or so of the library. Calls come from the whole dose curve; as a rule, active = well fitted curve in the direction sought with a large enough effect; inconclusive = small, poorly fitted or top-dose-only effect, or another doubt; inactive = no such curve, though single readings can be large; an effect the other way counts as inactive or inconclusive. Potency is the fitted concentration of half-maximal effect.

SMILES | GALC G270D act | FH mod | HTT prom inh | HTT-AS promoter
Cn1c(=O)n(C)c2cc(N3CCOCC3)c(NS(=O)(=O)c3cccc(C#N)c3)cc21 | i | 16µM* | 14% | 1%
O=c1cc(-c2ccccc2)oc2c(O)c(O)ccc12 | x | 16µM* | x | x
O=C(Nc1cccc(C(F)(F)F)c1)c1ccc(F)c(S(=O)(=O)N2CCc3ccccc3C2)c1 | i | u | 28µM* | -40%
Cc1ccc(CN2CCc3nc(N4CCN(c5ccccc5F)CC4)ncc3C2)cc1C | i | -16% | u | -22%
CCCCOc1ccc(C(=O)NCCc2csc(-c3ccc(OC)cc3)n2)cc1 | i | u | 22µM* | -40%
O=C(C1CCC(CNS(=O)(=O)c2cccs2)CC1)N1CCN(c2ccc(Cl)cc2)CC1 (configuration not stated) | i | -25% | 4µM* | -76%
CC(C)OC(=O)CCCC=CC[C@@H]1[C@H](C=C[C@@H](O)COc2cccc(C(F)(F)F)c2)[C@H](O)C[C@@H]1O | x | u | u | -34%
CC(C)(O)C1CCC2(C)CCCC(C)(O)C2C1 (configuration not stated) | x | 3% | x | x
COc1ccc2nc(N(Cc3cccnc3)C(=O)c3ccc4c(c3)OCCO4)sc2c1 | i | -1% | -4% | 3%
COc1ccc(-n2nnc(-c3nc(-c4ccccc4C)no3)c2N)cc1Cl | i | 6% | -6% | -9%
COc1ccc(NS(=O)(=O)c2ccc3c(c2)CC(C)N3C(=O)C2CCC2)cc1OC (configuration not stated) | i | -21% | 1.8µM* | -50%
CNC[C@H](O)c1cccc(O)c1 | i | -8%[53.3 µM] | 4% | 1%
Cc1ccc2nc3c(cc(C(=O)NC4CCCC4)c(=N)n3C(C)C)c(=O)n2c1 | i | -15% | 1% | 22%
COc1ccccc1CNS(=O)(=O)c1cc(C(=O)Nc2cccc(C(F)(F)F)c2)ccc1F | i | u | 28µM* | -47%
COc1ccc(C2=C(C)C(=O)N(Cc3ccc(C(=O)Nc4cccc(F)c4)cc3)S2(=O)=O)cc1 | i | -7% | u | -41%
CCCCOc1ccc(CNC(=O)c2cc3n(n2)CCCN(Cc2ccc(C)cc2)C3=O)cc1 | i | 4% | 25µM* | -23%
Cc1cccc(-n2nnc(-c3nc(-c4cccs4)no3)c2N)c1 | i | 3% | 62% | u
CC1Cc2cc(S(=O)(=O)NCc3ccccc3)ccc2N1C(=O)C1CCC1 (configuration not stated) | i | -10% | u | -30%
CCN1C(=O)c2ccccc2Sc2ccc(NC(=O)Nc3cc(C)cc(C)c3)cc21 | i | -25% | 20µM* | -46%
CC(Oc1ccccc1)C(=O)Nc1nnc(S(=O)(=O)N2CCCCCC2)s1 (configuration not stated) | i | 10% | -21% | -19%
COc1cc(N2C(=O)CSC23C(=O)N(C)c2ccccc23)cc(OC)c1OC (configuration not stated) | i | -5% | -5% | -7%
N#Cc1cc(-c2ccnc(Nc3ccc(N4CCOCC4)cc3)n2)ccc1OC1CCOCC1 | x | -14% | x | x
COC(=O)c1c(SC)nc2ccccc2c1OCc1ccc(C)cc1C | i | 35µM* | u | -26%
Cc1ccc(-c2onc(C)c2C)cc1S(=O)(=O)N1CCOc2ccc(Cl)cc21 | i | -17% | u | -91%
Cc1ccccc1CC1C(=O)Nc2ccc(Br)cc21 (configuration not stated) | i | -27% | u | -24%
SMILES | GALC G270D act | FH mod | HTT prom inh | HTT-AS promoter
COc1ccc(OC)c(CCNC(=O)C(C)n2nc(C)c3c(C)n(-c4ccc(C)cc4)nc3c2=O)c1 (configuration not stated) | i | -12% | 1.6µM* | -88%
CCc1ccc(NC(=O)c2ccc(CNS(=O)(=O)c3ccc4c(c3)C(C)(C)C(=O)N4C)cc2)cc1 | i | 4% | u | -16%
CCc1ccc(NCc2cc3cc4c(cc3n(CC(=O)Nc3cccc(OC)c3)c2=O)OCO4)cc1 | 28µM* | -18% | -21% | -21%
CCCCOc1ccc(C(=O)Nc2onc3c2CCCC3)cc1 | i | -20% | 38% | 13µM*
COc1cc(C(=O)NC(c2ccc(Cl)cc2)c2cc(Cl)c3cccnc3c2O)cc(OC)c1OC (configuration not stated) | i | -16% | 5µM* | -61%
CCOc1ccc(CCNC(=O)c2ccc3c(c2)N(Cc2ccc(C)cc2)CCS3)cc1 | i | -16% | -30% | -15%
Cc1ccc(-c2ncn(-c3ccc(Nc4nccc(-c5cccc(N6CCOCC6)c5)n4)cc3)n2)cn1 | x | 9%[53.3 µM] | 69% | 1.2µM*
CC(C)(C)OC(=O)N1CCC(c2c(C(=O)N3CCCCC3)cnn2-c2cccc(F)c2)CC1 | 10µM* | -20% | -11% | 0%
CCc1cccc(NS(=O)(=O)c2ccc3c(c2)CC(C)N3C(=O)C2CC2)c1 (configuration not stated) | i | u | 14µM* | -79%
CC(C)n1c(=N)c(C(=O)NCc2cccnc2)cc2c(=O)n3ccccc3nc21 | 4µM* | 5% | -13% | 5%
CC1CCC2C(C)(C)C(O)CCC2(C)C12Cc1c(O)cc3c(c1O2)CN(C(CCCN=C(N)N)C(=O)O)C3=O (configuration not stated) | x | 7%[53.3 µM] | x | x
CC(C)c1ccc(NC(=O)Cn2c(=O)oc3cc(S(=O)(=O)N4CCCC4)ccc32)cc1 | i | -22% | 14µM* | -48%
O=C(Nc1cccc(Cl)c1)c1ccc(F)c(S(=O)(=O)N2CCC3(CC2)OCCO3)c1 | i | -19% | u | -23%
COc1ccc(N2CCN(C(=O)Cn3c(-c4cccs4)cc4ccccc43)CC2)cc1 | i | -35% | -26% | -15%
Clc1ccc(C2(c3ccc(-c4cn[nH]c4)cc3)CCNCC2)cc1 | x | 0% | u | -34%
CCS(=O)(=O)c1cccc(C(=O)N2CCN(c3nc4c(C)ccc(Cl)c4s3)CC2)c1 | i | -26% | 11µM* | -48%
CC(C)CCNC(=O)C1CCN(C(=O)c2cc3sccc3n2Cc2ccc(Cl)cc2)CC1 | i | -21% | 25µM* | -62%
COc1cccc(-n2c(-c3ccco3)nc3c(cnn3-c3ccc(Cl)cc3)c2=O)c1 | i | -18% | u | -32%
COc1cc(Cl)c(NS(=O)(=O)c2ccc3c(c2)CC(C)N3C(=O)C2CCC2)c(OC)c1 (configuration not stated) | i | -27% | 8.9µM* | -87%
Cc1cccc(Cn2c(=O)n(CCc3ccccc3)c(=O)c3sc4ccccc4c32)c1 | i | -8% | -7% | 2%
COc1ccc(Cl)cc1NC(=O)CSc1nnc(C)n2c1cc1sccc12 | i | -5% | 2% | -2%

Screening data as filed in PubChem.
